Screening data from PubChem.
LRH-1 inv ag: LRH-1 (NR5A2) inverse agonists, primary screen, cell-based, luminescence, HEK293T, StAR-luciferase reporter. Nuclear receptor subfamily 5 group A member 2 (Homo sapiens), O00482. LRH-1 transfected, 24 h. inhibition, % at 3.6 µM. actives 0.13% (n = 360,000). AID 602396, 2012;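 active = inhibition above the mean inhibition of all tested compounds plus 3 SD, cut at about 73% in these data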;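 also: 0% = DMSO wells and 100% = reporter-only cells lacking LRH-1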
NCOA2 inhibitor: inhibition of GAL4-SRC2 driven luciferase reporter, primary screen, SRC2 inhibitor project, cell-based, luminescence | Nuclear receptor coactivator 2 (Homo sapiens), Q15596 | actives 0.17% (n = 370,000) | HEK293 GAL4-SRC2 luciferase reporter | inhibition, % at 9 µM | AID 651957, 2012;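 active = inhibition above the mean inhibition of all tested compounds plus 3 SD, set per campaign, cut at about 52% in these data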;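 also: 0% = DMSO treated cells and 100% = cells given Gossypol at 36 µM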
SRC3 inh: SRC3 coactivator transcriptional activity inhibitors, primary screen, cell-based, luminescence; Nuclear receptor coactivator 3 (Homo sapiens), Q9Y6Q9; actives 0.17% (n = 360,000); HEK293 GAL4-SRC3 luciferase reporter; inhibition, % at 3.6 µM;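 active = inhibition above a per-campaign cutoff, the mean of all compounds plus 3 SD, cut at about 60% in these data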;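 also: 0% = DMSO-treated cells and 100% = gossypol-treated cells at 36 µM; higher means less SRC3-driven luciferase light from the GAL4 reporter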
NR2F2 inh: NR2F2 transcriptional activity inhibitors, primary screen, cell-based, luciferase reporter, HEK293T, luminescence; COUP transcription factor 2 (Homo sapiens), P24468; HEK293T NGFI-A luciferase reporter; inhibition, % at 8.6 µM; actives 0.7% (n = 370,000); AID 686940, 2013;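 active = inhibition above a per-plate cutoff, mean inhibition of test wells between control levels plus 3 SD, cut at about 38% in these data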;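 also: cells cotransfected with COUP-TFII expression vector driving the NGFI-A reporter; 0% = median of COUP-TF2 test wells and 100% = reporter-only cells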
SRC1 inh: SRC1 coactivator transcriptional activity inhibitors, primary screen, cell-based, luminescence; Nuclear receptor coactivator 1 (Homo sapiens), Q15788; HEK293 GAL4-SRC1 luciferase reporter; inhibition, % at 3.6 µM; actives 0.12% (n = 360,000); AID 588354, 2011;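 active = inhibition above the campaign mean plus 3 SD, with each screening campaign given its own cutoff, cut at about 60% in these data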;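 also: 0% = DMSO treated cells and 100% = gossypol at 36 µM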
Gli-Sufu block: Gli-Sufu pathway antagonists, primary screen, luciferase luminescence, Sufu-KO-LIGHT cells, uHTS; Sufu-KO-LIGHT fibroblasts, Gli luciferase reporter luminescence; inhibition, % at 5 µM; actives 0.74% (n = 340,000); AID 588413, 2011;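 active = inhibition above about 55%, limit read from the data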;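 also: 0% = DMSO-treated cells and 100% = wells with medium but no cells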
VP16 Luc counter: Gal4-VP16 luciferase reporter inhibitors, counter-screen for COUP-TFII antagonist project, cell-based, luminescence, HEK293; shares compounds with NR2F2 inh; inhibition, % at 8.5 µM; actives 25% (n = 2,500); in the data active = inhibition above about 13%
COUP-TFII conf: NR2F2 transcriptional activity inhibitors, confirmation, cell-based, luciferase reporter, HEK293, triplicate; inhibition, % at 8.5 µM; actives 45% (n = 2,500); HEK293 NGFI-A luciferase reporter, luminescence; shares compounds with NR2F2 inh;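 active = mean inhibition over three repeats above a set limit taken from the earlier primary screen, cut at about 38% in these data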;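 also: 100% = cells given the luciferase reporter alone without the COUP-TF2 vector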
Starred values were filed as active, the others as inactive; nt = not tested or not shown. Compounds with a hit are over-represented: about 1.2% of the library has one in this group of screens.

SMILES	LRH-1 inv ag	NCOA2 inhibitor	SRC3 inh	NR2F2 inh	SRC1 inh	Gli-Sufu block	VP16 Luc counter	COUP-TFII conf
NNC(=O)c1cc(-c2cccs2)nc2ccccc12	8	5	-9	0	4	13	nt	nt
COc1ccc(S(=O)(=O)N2CCN(c3ccccc3)CC2)cc1C(=O)N1CCCC1	2	2	16	26	-3	6	nt	nt
CCC(C)(C)c1ccc(OCCCC[n+]2ccccc2)c(C(C)(C)CC)c1	44	-25	36	54*	8	nt	7	16
COc1ccc2c(c1)c(C(C)=O)c(C)n2CCc1ccccc1	17	13	28	53*	19	4	4	23
C=CC[n+]1c(-c2ccc(C)cc2)csc1Nc1ccc(NC(C)=O)cc1	38	84*	37	52*	26	44	83*	81*
COc1ccc(Cn2c(/C=C/c3ccccc3)nc3ccccc32)cc1	-104	-55	-86	-56	-110	-130	nt	nt
Cc1ccc(S(=O)(=O)N2CC[C@@]3(Cc4ccccc4)Cc4ccccc4C[C@@H]23)cc1	nt	nt	nt	6	nt	nt	nt	nt
CCC(CO)Oc1cc(NCc2ccccc2O)c2ncn(C(C)C)c2c1 (stereo not drawn)	16	14	10	43*	0	-9	-10	40*
O=C(Nc1ccc(N2C(=O)[C@@H]3[C@H](C2=O)[C@@H]2C=C[C@H]3C2)c(Cl)c1)c1ccccn1	nt	nt	nt	-19	nt	nt	nt	nt
C=CCN1C(=O)[C@H](CC(=O)NCCc2ccccc2OC)[C@@]2(C(=O)OCC)CCCC=C12	nt	10	nt	-13	nt	nt	nt	nt
Cc1ccc2cccc(S(=O)(=O)N3CCCc4ccccc43)c2n1	-5	16	13	39*	-5	16	-2	14
C[C@@H]1[C@@H](O)C[C@@]2(CC(=O)c3ccccc3O2)O[C@H]1c1ccccc1	nt	-19	nt	6	nt	nt	nt	nt
Cc1c(/C(O)=C2\C(=O)C(=O)N(CCCN(C)C)C2c2ccccc2)cnn1-c1ccccc1 (stereo not drawn)	30	33	28	51*	25	9	1	10
Cc1ccc(NC(=O)c2ccc(CS(=O)(=O)Cc3ccccc3C)o2)cc1C	nt	11	nt	2	nt	nt	nt	nt
CN(c1cccc(Cl)c1)S(=O)(=O)c1cccc(C(=O)Nc2nc3ccccc3[nH]2)c1	-21	-11	0	42*	-3	17	-39	-5
Cc1[nH]nc(C(F)(F)F)c1N=NN1CCOCC1	24	30	14	49*	2	11	13	46*
Cn1c(N2CCN(C(=O)NC34CC5CC(CC(C5)C3)C4)CC2)nc2ccccc21	25	9	20	-9	-26	11	nt	nt
O=C(Nc1ccc(N2C(=O)CC(c3ccccc3)C2=O)c(Cl)c1)c1ccccn1 (stereo not drawn)	nt	nt	nt	-6	nt	nt	nt	nt
O=C(NCCCc1ccccc1)OC1CC2CC1[C@H]1CCCCN1C2 (stereo partly drawn)	nt	-8	nt	9	nt	nt	nt	nt
COCCN1C(=O)C2=C(C1=O)C1N(C)c3ccccc3[C@@]13C[C@@H](CO)N(S(=O)(=O)c1ccc(OC)cc1)C3=N2 (stereo partly drawn)	nt	1	nt	-15	nt	nt	nt	nt
CSc1ccc(CN(C)C(=O)c2cccc(S(=O)(=O)N3CCN(Cc4ccccc4)CC3)c2)cc1	23	10	32	41*	2	45	-5	24
CC(=O)Nc1ccc(OC(F)(F)C(F)F)c(NC(C)=O)c1	-20	-18	-28	-6	4	0	nt	nt
Cc1ccccc1NC(=O)OC1CC2CC1[C@H]1CCCCN1[C@H]2Cc1ccccc1 (stereo partly drawn)	nt	3	nt	-6	nt	nt	nt	nt
Cc1ccc(Oc2cccc3c2S(=O)(=O)N([C@H](C)c2ccccc2)C[C@@H](COCc2ccccc2)O3)cc1	nt	-36	nt	-17	nt	nt	nt	nt
NS(=O)(=O)c1cccc(NS(=O)(=O)c2cccc(C(F)(F)F)c2)c1	10	2	10	43*	-3	10	3	3
SMILES	LRH-1 inv ag	NCOA2 inhibitor	SRC3 inh	NR2F2 inh	SRC1 inh	Gli-Sufu block	VP16 Luc counter	COUP-TFII conf
O=C(c1ccoc1)N1CCCC(N2CCN(c3ccc(F)cc3)CC2)C1 (stereo not drawn)	-17	-5	-3	8	-10	9	nt	nt
Cc1ccc(NC(=O)CNc2ccc(Cl)c(Cl)c2)cc1S(=O)(=O)N(C)C	5	-2	24	54*	3	-5	-5	40*
COc1ccc(C(C(=O)NC2CCCC2)n2c(CSCCOc3ccccc3)nc3ccccc32)cc1 (stereo not drawn)	21	79*	nt	70*	nt	nt	28*	46*
Cc1ccc2c(c1)S/C(=C\c1cccc[n+]1C)N2CCO	18	3	9	6	6	16	nt	nt
Cc1nc2ccccc2n1Cc1ccc(Cl)cc1	47	27	13	61*	-14	42	1	39*
CCOC(=O)C1(Cc2ccc(OC)cc2)CCN(S(C)(=O)=O)CC1	-5	-27	9	1	-8	-9	nt	nt
Clc1ccc(CN2CCN(N=Cc3ccncc3)CC2)cc1	nt	33	nt	50*	nt	nt	13	35
COC(=O)[C@]12C[C@H](CC(=O)NCc3ccccc3)C(=O)N(Cc3ccc4c(c3)OCO4)C1=C[C@H](COCc1ccccc1)O[C@@H]2C	nt	-8	nt	-23	nt	nt	nt	nt
Cc1nnc(SCC(=O)N2CCC(c3noc4ccc(F)cc34)CC2)s1	21	46	63*	49*	62*	-5	5	19
CC(CCc1ccccc1)NC(=O)C1CCC1 (stereo not drawn)	25	-9	6	25	2	5	nt	nt
CC1CC(C)(C)Nc2ccc(OC(=O)c3ccco3)cc21 (stereo not drawn)	6	58*	20	45*	-5	9	18*	36
Cc1ccc(NC(=O)C2CCN(S(=O)(=O)c3ccc4c(c3)NC(=O)C(C)S4)CC2)cc1Cl (stereo not drawn)	1	18	21	64*	13	60*	13	47*
CCCCCc1ccc(OCCCC[n+]2ccc(C)cc2)c(CCCCC)c1	42	-17	12	56*	-1	86*	21*	32
Cc1nc2ccccc2n1Cc1ccccc1Br	18	14	7	41*	11	49	-4	10
CCN(CC)C(=O)O[C@H]1CC[C@@]23CCCN2C(=O)CCC[C@H]3[C@H]1C	nt	nt	nt	-10	nt	nt	nt	nt
